According to PubChem BioAssay:
Values without a mark were called inactive. No rule for the calls is given here.

Each molecule was assayed against Lethal factor (Bacillus anthracis) (UniProt P15917) (assay: Bacillus anthracis lethal factor inhibition, microsphere flow cytometry protease assay, validation at 10 µM (AID 588461)). Settings: multiplex microsphere protease cleavage assay, active compounds read high.

Question: How did the inhibition turn out when `CN1CCN(C2=Nc3ccccc3Oc3ccc(Cl)cc32)CC1` was run?
Answer: -3.9%

Question: For `C/C=C/c1ccc(OCCCCN2CC(C)CC(C)C2)c(OC)c1` (centres undefined), which inhibition is on record?
Answer: -6%

Question: How did the inhibition turn out when `Fc1ccc(NC(=S)Nc2ccccc2Cl)cc1` was run?
Answer: -3.5%

Question: With `C[C@]12CCC(=O)C=C1[C@H](O)C[C@@H]1[C@@H]2[C@@H](O)C[C@@]2(C)[C@H]1CC[C@]2(O)C(=O)CO` as the molecule, how does the inhibition read?
Answer: 4.2%

Question: With `Cc1ccc2c(c1)c1c(n2C)C(=O)CCC1` as the molecule, how does the inhibition read?
Answer: 3.3%

Question: With `N#Cc1cc2c([nH]c1=O)CCCC2` as the molecule, how does the inhibition read?
Answer: 2.6%

Question: Which inhibition does the source give for `O=C(NCc1ccccc1Cl)NC(=O)c1ccccc1` here?
Answer: 6.8%

Question: How did the inhibition turn out when `COC(=O)C1=C(C)NC(C)=C([N+](=O)[O-])C1c1ccccc1C(F)(F)F` (centres undefined) was run?
Answer: -11.2%

Question: How did the inhibition turn out when `OCCN1CCN(CCCN2c3ccccc3Sc3ccc(C(F)(F)F)cc32)CC1` was run?
Answer: -5.1%

Question: For `CCSC(SCC)[C@H](O)[C@@H](O)[C@H](O)[C@H](O)CO`, which inhibition is on record?
Answer: -1.5%

Question: How did the inhibition turn out when `Cn1cc(C2N3CC4(C)CN2CC(C)(C3)C4=O)c2ccccc21` (centres undefined) was run?
Answer: -10.2%

Question: Which inhibition does the source give for `CC(=O)OCC(=O)[C@@]1(OC(C)=O)[C@@H](C)C[C@H]2[C@@H]3C[C@H](F)C4=CC(=O)C=C[C@]4(C)[C@@]3(F)[C@@H](O)C[C@@]21C` here?
Answer: -0.9%

Question: How did the inhibition turn out when `O=C1NC2(Nc3ccccc31)C(=O)Nc1ccc(Br)cc12` (centres undefined) was run?
Answer: 6.8%

Question: For `O[C@@H](CNC[C@H](O)c1ccccc1)c1ccccc1`, which inhibition is on record?
Answer: 4.2%

Question: For `Cc1cccc(C)c1NS(=O)(=O)c1ccc(NC(=O)c2ccc(Cl)c([N+](=O)[O-])c2)cc1`, which inhibition is on record?
Answer: 0.9%

Question: With `O=C(Nc1ccc(F)c([N+](=O)[O-])c1)c1ccc2c(c1)OCCO2` as the molecule, how does the inhibition read?
Answer: -7.5%

Question: Which inhibition does the source give for `COC(=O)c1cc(OC)c(OC)cc1NC(=O)CN1C(=O)c2ccccc2C1=O` here?
Answer: -5.5%

Question: Which inhibition does the source give for `COc1cc2ccc(=O)oc2c(O)c1OCC=C(C)C` here?
Answer: 1.2%

Question: How did the inhibition turn out when `CC(C)N(C(=O)Cc1ccccc1[N+](=O)[O-])C(C)C` was run?
Answer: -1.5%

Question: `CCOC(=O)C(=O)N1CCN(c2ccccc2OC)CC1` was tested. Which inhibition did it give?
Answer: -4.9%

Question: How did the inhibition turn out when `CCCCC[C@H](O)/C=C/[C@@H]1[C@@H](C/C=C\CCCC(=O)OC)[C@@H](O)C[C@H]1O` was run?
Answer: -1.1%

Question: Which inhibition does the source give for `Cc1ccc(/C(=C\CN2CCCC2)c2ccccn2)cc1` here?
Answer: 11.9%

Question: For `O=C(O)/C=C/c1cccc(OCc2ccccc2)c1`, which inhibition is on record?
Answer: 3.3%

Question: For `CCCC(=O)O[C@]1(C(=O)CO)CC[C@H]2[C@@H]3CCC4=CC(=O)CC[C@]4(C)[C@H]3[C@@H](O)C[C@@]21C`, which inhibition is on record?
Answer: -0.6%

Question: Which inhibition does the source give for `CC(C)(C)OC(=O)N1CC(O)CC1C(=O)OCC(=O)c1ccc(Cl)cc1` (centres undefined) here?
Answer: 0.1%

Question: How did the inhibition turn out when `COc1ccc(C2=C(CN(C)C)C(c3ccccc3)c3ccccc3O2)cc1` (centres undefined) was run?
Answer: -2.3%

Question: For `Cc1coc2cc3oc(=O)c(CCC(=O)O)c(C)c3cc12`, which inhibition is on record?
Answer: -2.2%

Question: With `COc1ccc(C(=O)CCN2CCc3cc(OC)c(OC)cc3C2)cc1` as the molecule, how does the inhibition read?
Answer: -2.9%

Question: How did the inhibition turn out when `CC1=C(C)C(=O)C(CCCCC#CCCCC#CCO)=C(C)C1=O` was run?
Answer: -2.3%

Question: Which inhibition does the source give for `CC(C)=CCCC(C)CN1CCC(N2CCC(C(=O)N3CCCC3)CC2)CC1` (centres undefined) here?
Answer: -1.1%

Question: `O=C(O)[C@@H](O)c1ccccc1` was tested. Which inhibition did it give?
Answer: -3.5%

Question: `COc1cc(C2CC(=O)NC3=C2C(=O)CC(C)(C)C3)ccc1O` (centres undefined) was tested. Which inhibition did it give?
Answer: 0%

Question: For `O=C(NC1CC1)C1CCN(C2CCN(C(=O)Cc3ccc(F)cc3)CC2)CC1`, which inhibition is on record?
Answer: 4.9%

Question: How did the inhibition turn out when `O=C(O)c1ccc(N2C(=O)/C(=C\c3ccccc3)N=C2c2ccccc2)cc1` was run?
Answer: 4.4%

Question: With `CC(=O)N(CCC1(C(C)C)CCOC(C)(C)C1)Cc1ccco1` (centres undefined) as the molecule, how does the inhibition read?
Answer: 0.2%

Question: How did the inhibition turn out when `CS(=O)(=O)Nc1cccc(C(=O)CC2(O)C(=O)Nc3ccc(Br)cc32)c1` (centres undefined) was run?
Answer: 6.6%

Question: How did the inhibition turn out when `COc1ccc(C2N3CC4(C)CN2CC(C)(C3)C4)cc1OC` (centres undefined) was run?
Answer: -4.9%

Question: With `Cc1ccnc(NS(=O)(=O)c2ccc(N)cc2)n1` as the molecule, how does the inhibition read?
Answer: -1.5%

Question: Which inhibition does the source give for `Cc1oc2c(O)c(O)ccc2c(=O)c1-c1ccccc1` here?
Answer: 2%
